JMJD2A Tudor inh = blocks the human JMJD2A Tudor domain. Potency, µM (top dose mostly 114 µM), for inactives: top-dose activity change, negative = inhibition, hits mostly inhibitors. AlphaScreen JMJD2A-Tudor / H3K4me3 peptide binding. 4.4% of 390,000 active. O75164; note: % is set by controls: 0 for no effect and ±100 for the full control effect; nearly all actives have a fitted effect of over 50% in size
G9a inh = blocks human histone lysine methyltransferase G9a; 8.8% of 350,000 active; Potency, µM (top dose mostly 102 µM), inactives show at the top dose activity, negative = inhibition, most hits filed as inhibitors; G9a H3K9 monomethylation, AlphaScreen, 2 h; Q96KQ7; note: % is set by controls: 0 for no effect and ±100 for the full control effect; nearly all actives have a fitted effect of over 75% in size
Target sequence (Q96KQ7 913-1193 limits assumed): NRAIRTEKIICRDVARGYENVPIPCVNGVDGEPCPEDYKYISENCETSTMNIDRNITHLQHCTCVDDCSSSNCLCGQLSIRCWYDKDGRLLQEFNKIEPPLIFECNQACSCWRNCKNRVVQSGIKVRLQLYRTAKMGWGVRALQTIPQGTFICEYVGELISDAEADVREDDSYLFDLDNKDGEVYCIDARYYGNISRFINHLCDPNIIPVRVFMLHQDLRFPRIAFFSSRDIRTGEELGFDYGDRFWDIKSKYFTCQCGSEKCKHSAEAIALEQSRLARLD
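Quantitative HTS format: methyltransferase activity on a biotin-tagged H3K9 peptide is measured by AlphaScreen, using a rabbit anti-monomethyl-H3K9 antibody with streptavidin donor and anti-IgG acceptor beads. Final levels are 20 nM enzyme, 500 nM peptide, 20 uM SAM; 2 h RT.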
PLK1 PBD inh = inhibitors of human PLK1 polo-box domain binding; Plk1 PBD binding of FITC phosphopeptide, fluorescence polarization; Potency, µM, for inactives: max response, negative = inhibition, hits mostly inhibitors; 2.8% of 360,000 active; AID 720504; note: series mostly up to about 57 µM; % is set by controls: 0 for no effect and ±100 for the full control effect; nearly all actives have a fitted effect of over 65% in size
HP1b binding inh = inhibitors of HP1-beta chromodomain binding to methylated histone tails | P83916 | AlphaScreen HP1-beta / biotin-H3K9me3 peptide binding | Potency, µM (highest dose often 114 µM), without a hit: top-dose activity change, negative = inhibition, most hits filed as inhibitors | 0.56% of 390,000 active | AID 540317; note: nearly all actives have a fitted effect of over 70% in size
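AlphaScreen: HP1-beta (50 nM) preformed 30 min with biotin-H3(1-18)K9me3 peptide (50 nM) in PBS pH 7.4, 0.01% Tween-20. Compound added for 30 min at RT, then streptavidin donor/nickel chelate acceptor beads (10 ug/mL) for 30 min.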
VDR inh = vitamin D3 receptor (human) inhibition. P11473. AID 504847. 0.93% of 400,000 active. VDR-SRC2-3 peptide fluorescence polarization, 2 h. Potency, µM, for inactives: max response, negative = inhibition, most hits filed as inhibitors; note: % is set by controls: 0 for no effect and ±100 for the full control effect
Target sequence (P11473 whole entry, looked up): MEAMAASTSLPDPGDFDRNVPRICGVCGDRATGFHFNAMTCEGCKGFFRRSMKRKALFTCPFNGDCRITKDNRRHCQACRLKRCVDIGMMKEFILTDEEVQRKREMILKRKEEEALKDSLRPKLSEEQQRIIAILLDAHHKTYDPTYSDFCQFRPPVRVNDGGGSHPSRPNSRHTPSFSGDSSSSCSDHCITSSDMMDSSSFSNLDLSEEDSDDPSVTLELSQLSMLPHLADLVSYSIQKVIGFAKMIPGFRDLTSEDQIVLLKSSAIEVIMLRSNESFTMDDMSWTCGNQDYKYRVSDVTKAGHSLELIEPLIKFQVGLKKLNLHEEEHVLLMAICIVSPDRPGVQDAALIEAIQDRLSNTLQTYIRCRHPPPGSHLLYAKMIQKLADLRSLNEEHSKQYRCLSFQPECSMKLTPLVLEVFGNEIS
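After 23 nl compound addition and a short centrifugation, plates sat for 2 hours at ambient temperature; polarization of fluorescence then indicated loss of VDR binding to peptide SRC2-3.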
BAZ2B block = inhibitors of human BAZ2B bromodomain | Q9UIF8 | AlphaScreen BAZ2B-H3K14Ac peptide displacement | Potency, µM (top dose mostly 114 µM), without a hit: top-dose activity change, negative = inhibition, actives largely listed as inhibitors | 4.4% of 360,000 active | AID 504333; note: % is set by controls: 0 for no effect and ±100 for the full control effect; nearly all actives have a fitted effect of over 60% in size
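AlphaScreen luminescence quantifies BAZ2B engagement of H3K14Ac peptide; the protein and biotinylated peptide are both at 50 nM final, buffer PBS pH 7.4 with 0.01% Tween-20, all steps at room temperature.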
* hit, by the source's call; ? = inconclusive; . = not tested or not shown; [ ] = another dose, or the depositor's remark. Most compounds without a hit are left out; they make up all but 11% or so of the library. Calls come from the whole dose curve; as a rule, active = well fitted curve in the direction sought with a large enough effect; inconclusive = small, poorly fitted or top-dose-only effect, or another doubt; inactive = no such curve, though single readings can be large; an effect the other way counts as inactive or inconclusive. Potency is the fitted concentration of half-maximal effect.

SMILES	JMJD2A Tudor inh	G9a inh	PLK1 PBD inh	HP1b binding inh	VDR inh	BAZ2B block
NC(=O)CC[C@@H]1NC(=O)[C@H](CO)NC(=O)c2cc([N+](=O)[O-])cc(I)c2OCC[C@@H](C(N)=O)NC1=O	-29%	45µM*	-4%	17%	9%	-5%
O=S(=O)(c1ccc(F)cc1)c1nc(-c2ccco2)oc1Nc1ccccc1	-38%	?	-8%	0%	5%	-38%
COC(=O)C1(C(=O)OC)C/C=C\C/C=C\c2ccccc2C1C[N+](=O)[O-] (stereo not given)	.	.	.	.	-10%	.
O=C(CC1C(=O)NCCN1Cc1cccc(C(F)(F)F)c1)NCCc1cnccn1 (stereo not given)	-11%	61%	-14%	14%	-11%	-1%
O=C(CSc1nnc(-c2ccc(S(=O)(=O)N3CCCC3)cc2)o1)NCc1ccco1	-28%	?	-11%	46%	-2%	50µM*
CCOc1ccccc1-n1c(SCC(=O)N(CC)CC)nnc1-c1ccccn1	-9%	0%[59 µM]	1%	34%	5%	?
CCNc1ccc(C(=O)OCC)cc1NC(=O)c1cccc(S(=O)(=O)N(C)c2ccccc2)c1	-22%	-50%[59 µM]	4%	3%	-17%	-6%
CC(C)n1cc(/C=N/NC(=O)COc2cccc3cccnc23)c2ccccc21	-30%	45µM*	-11%	29%	-18%	9%
CCc1ccccc1N1CC(c2nc3ccccc3n2CC(C)C)CC1=O (stereo not given)	-17%	5%[59 µM]	.	0%	5%	-3%
CN(C)c1cccc2cccc(N(C)C)c12	-6%	.	-10%	19%	-13%	-1%
CNc1ccc(Br)cc(C(=O)/C=C/c2ccc3c(c2)OCO3)c1=O	40µM*	10µM*	19µM*	?	79µM*	40µM*
CC(C)C[C@H]1CN(CCCC[C@H]2CNC(=O)C(=O)N2Cc2ccccc2)C(=O)C(=O)N1CC1CCCCC1	.	.	-1%	.	.	.
CCOC(=O)N1CCN(C(=O)c2cccc(S(=O)(=O)Nc3ccc(Br)cc3)c2)CC1	-14%	-6%	-3%	23%	-8%	-14%
Cc1c(N=C2N=C(NC(=O)NC(C)(C)C)c3ccccc32)c(=O)n(-c2ccccc2)n1C	-35%	7%	-14%	9%	-2%	-14%
Cc1cc(=O)oc(C)c1C(=O)NCc1ccccn1	2.5µM*	1.6µM*	-5%	19%	-15%	16µM*
CC(C)c1ccc(NC(=O)C2CCN(C(=O)[C@@H]3Cc4ccccc4CN3)CC2)cc1	-21%	.	-17%	16%	7%	-22%
COC(=O)c1ccc(NC(=O)c2nc(-c3ccc(Cl)cc3)n3c2CCCCC3)cc1	-35%	?	.	-1%	-3%	?
Cc1ccc(NC(=O)N2C3CCCC2CC(NC(=O)C(C)(C)C)C3)cc1 (stereo not given)	-13%	27%[59 µM]	-3%	25%	1%	8%
COc1ccc(S(=O)(=O)Nc2c(C(=O)O)[nH]c3ccc(OC)cc23)c(OC)c1	18µM*	2.2µM*	15µM*	45µM*	-28%	45µM*
O=C(NC1CC(=O)N(c2cccc(F)c2)C1)c1ccc(S(=O)(=O)N2CCCCC2)cc1 (stereo not given)	-8%	6%[59 µM]	.	14%	-2%	-1%
CC(=O)CCc1ccc(OCC(O)CNC2CCCc3ccccc32)cc1 (stereo not given)	3.5µM*	?	3%	-42%	-17%	?
CC(OC(=O)c1ccc2c(c1)NC(=O)CS2)C(=O)c1ccc(F)cc1 (stereo not given)	-14%	.	1%	5%[57 µM]	2%	.
COc1cc(C(C(=O)NC(C)(C)C)N(Cc2ccccc2)C(=O)c2cnccn2)cc(OC)c1OC (stereo not given)	-20%	8%	1%	17%	5%	-1%
O=C(Nc1nc(-c2cc(Cl)sc2Cl)cs1)c1ccc(Br)s1	0%	8%[59 µM]	-2%	18%	?	-3%
Cc1ccc(NC(=O)CSc2nc3nc(C)c(Cc4ccccc4)c(C)n3n2)cc1	-18%	-5%[59 µM]	.	34%	12%	-8%
SMILES	JMJD2A Tudor inh	G9a inh	PLK1 PBD inh	HP1b binding inh	VDR inh	BAZ2B block
COc1cccc(-c2nnc(-c3ccco3)o2)c1	50µM*	-8%	30µM*	-2%	?	5%
O=[N+]([O-])c1ccc(Sc2ccc(Cl)c(Cl)c2)nc1	?	?	-5%	-23%	-8%	22µM*
COc1ccc(OC)c(-n2c(-c3ccccc3)n[nH]c2=S)c1	3.2µM*	?	-7%	21%	5%	-5%
CN(CCc1ccccn1)C(=O)c1cccnc1Oc1ccc(Cl)cc1	-5%	4%	1%	28%	-10%	-3%
O=C(CN(c1ccc(Br)cc1)S(=O)(=O)c1ccc(Cl)c([N+](=O)[O-])c1)NCC1CCCO1 (stereo not given)	-7%	.	-7%	16%	3%	.
COc1cccc(Nc2nc(N)c([N+](=O)[O-])c(N3CCOCC3)n2)c1	-34%	-4%[2.33 µM]	-9%	27%	8%	-15%
O=S(=O)(Nc1ccc(N2CCCCC2)cc1)c1ccccc1	?	?	-4%	?	-18%	50µM*
CC(C)=C1C2CCC1C(C(=O)Nc1sc(C)c(-c3ccc(C(C)C)cc3)c1C(N)=O)C2C(=O)O (stereo not given)	-31%	6%[59 µM]	30µM*	-9%	-13%	2%
O=C(Nc1ccc(Cl)cc1Cl)c1n[nH]c(Cn2cncn2)n1	?	18%[12.7 µM]	-4%	28%	-2%	56µM*
CCN(CC)S(=O)(=O)c1ccc(-c2csc(C)n2)cc1	?	.	9.5µM*	22%	22µM*	13%
CC(=O)c1c2c3c(cccc3n(C)c1=O)C(=O)c1ccccc1-2	-27%	18µM*	?	48%	-13%	?
CCN(Cc1ccncc1)C(=O)c1cc(COc2ccc(F)cc2F)on1	-15%	40µM*	-19%	56%	-18%	-19%
CC(=O)Nc1ccc(S(=O)(=O)N2CCN(c3ccc([N+](=O)[O-])cc3)CC2)cc1	-28%	?	-11%	-11%	-7%	-37%
